The supplement of paper PMC10849652
About 7,900 targets were measured; listed, in parts, are those with a hit and a random draw of the rest. About 0.6% of all pairs of compound and target were hits. A number with no mark means an inactive call.

These targets were tested with CC(C)(C)Cn1c(N)nc2ccc(-c3[nH]c(C(C)(C)C)nc3-c3ccc(F)cc3)nc21 [ralimetinib] (assay: log2 fold change, soluble protein after heating vs DMSO (PISA); higher = thermal stabilisation; K562 cells, 10 uM, 30 min; active = over 0.2 and 3.5 SD of the protein, either way, in both replicates (recomputed)).
How it was run: (§1)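 K562 cells at 2×10^6 cells/mL were given 10 μM compound for 30 min. Aliquots then went through 3 min of heating across 48°C-58°C, were pooled, and were extracted in PBS with 0.5% NP-40 at 4°C, and the supernatant after 21,000xg for 90 min was quantified by TMTpro 16plex LC-MS/MS with channel sums equalised. Thermal stability relative to control samples, from duplicates, is given as log2 fold change.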

UniProt P30281, sequence (P30281 whole entry, looked up): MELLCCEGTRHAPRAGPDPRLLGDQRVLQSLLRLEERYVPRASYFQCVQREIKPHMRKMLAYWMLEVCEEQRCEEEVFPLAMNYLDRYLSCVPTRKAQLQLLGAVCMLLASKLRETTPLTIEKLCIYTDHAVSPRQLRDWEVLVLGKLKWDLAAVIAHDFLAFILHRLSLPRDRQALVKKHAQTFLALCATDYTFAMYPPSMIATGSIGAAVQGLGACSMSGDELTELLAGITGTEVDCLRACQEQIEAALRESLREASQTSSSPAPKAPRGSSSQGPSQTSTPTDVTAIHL
UniProt P24863, sequence (P24863 whole entry, looked up): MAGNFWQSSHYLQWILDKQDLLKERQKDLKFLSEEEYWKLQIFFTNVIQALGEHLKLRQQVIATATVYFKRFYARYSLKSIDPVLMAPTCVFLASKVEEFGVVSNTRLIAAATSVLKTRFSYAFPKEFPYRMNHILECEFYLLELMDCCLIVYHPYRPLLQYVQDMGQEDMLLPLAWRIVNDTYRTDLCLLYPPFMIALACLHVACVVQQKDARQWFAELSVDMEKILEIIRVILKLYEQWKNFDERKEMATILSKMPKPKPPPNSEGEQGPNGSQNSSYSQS
UniProt Q69YH5, sequence (Q69YH5 whole entry, looked up): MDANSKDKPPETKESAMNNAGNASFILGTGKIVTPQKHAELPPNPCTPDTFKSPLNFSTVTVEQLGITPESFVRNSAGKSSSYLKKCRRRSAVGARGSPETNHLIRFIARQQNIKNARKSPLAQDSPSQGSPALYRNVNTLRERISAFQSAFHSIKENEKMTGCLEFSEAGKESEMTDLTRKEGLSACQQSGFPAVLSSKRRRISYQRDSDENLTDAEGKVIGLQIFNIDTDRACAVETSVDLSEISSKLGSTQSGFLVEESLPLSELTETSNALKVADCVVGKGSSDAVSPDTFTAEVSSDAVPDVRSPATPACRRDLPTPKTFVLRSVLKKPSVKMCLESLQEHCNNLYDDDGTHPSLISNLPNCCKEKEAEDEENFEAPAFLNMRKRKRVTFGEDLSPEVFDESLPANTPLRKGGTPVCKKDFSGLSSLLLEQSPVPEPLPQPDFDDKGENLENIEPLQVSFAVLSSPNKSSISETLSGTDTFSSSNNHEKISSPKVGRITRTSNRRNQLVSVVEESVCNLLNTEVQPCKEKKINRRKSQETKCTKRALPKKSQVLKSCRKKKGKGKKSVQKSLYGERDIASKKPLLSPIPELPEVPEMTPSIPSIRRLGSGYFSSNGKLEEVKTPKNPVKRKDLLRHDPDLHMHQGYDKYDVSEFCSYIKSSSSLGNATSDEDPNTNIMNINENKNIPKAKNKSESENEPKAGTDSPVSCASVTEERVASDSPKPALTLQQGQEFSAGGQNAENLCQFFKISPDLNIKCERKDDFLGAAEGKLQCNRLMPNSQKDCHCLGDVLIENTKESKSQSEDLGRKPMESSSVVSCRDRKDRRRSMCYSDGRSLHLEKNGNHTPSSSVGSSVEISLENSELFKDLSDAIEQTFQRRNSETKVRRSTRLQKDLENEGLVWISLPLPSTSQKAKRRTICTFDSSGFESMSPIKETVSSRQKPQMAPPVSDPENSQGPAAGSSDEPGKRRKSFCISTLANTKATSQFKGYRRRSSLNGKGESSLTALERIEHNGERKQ
UniProt Q14677, sequence (Q14677 whole entry, looked up): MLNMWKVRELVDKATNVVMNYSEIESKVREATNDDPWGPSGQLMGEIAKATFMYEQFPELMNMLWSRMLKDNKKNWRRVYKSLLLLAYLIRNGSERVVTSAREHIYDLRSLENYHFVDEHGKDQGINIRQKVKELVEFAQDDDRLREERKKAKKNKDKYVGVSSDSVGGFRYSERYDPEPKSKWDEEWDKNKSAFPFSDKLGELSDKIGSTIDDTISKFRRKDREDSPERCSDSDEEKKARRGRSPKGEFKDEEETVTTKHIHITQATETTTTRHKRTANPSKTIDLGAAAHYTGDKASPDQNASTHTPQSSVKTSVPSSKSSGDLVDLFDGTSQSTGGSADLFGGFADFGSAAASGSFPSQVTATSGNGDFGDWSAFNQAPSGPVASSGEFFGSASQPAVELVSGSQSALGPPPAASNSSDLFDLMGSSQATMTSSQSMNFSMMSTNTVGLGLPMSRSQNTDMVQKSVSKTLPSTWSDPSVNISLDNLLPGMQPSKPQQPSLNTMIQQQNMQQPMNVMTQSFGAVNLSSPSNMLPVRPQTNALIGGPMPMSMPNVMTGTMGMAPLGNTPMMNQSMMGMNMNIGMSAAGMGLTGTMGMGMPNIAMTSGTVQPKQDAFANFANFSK
UniProt P51790, sequence (P51790 whole entry, looked up): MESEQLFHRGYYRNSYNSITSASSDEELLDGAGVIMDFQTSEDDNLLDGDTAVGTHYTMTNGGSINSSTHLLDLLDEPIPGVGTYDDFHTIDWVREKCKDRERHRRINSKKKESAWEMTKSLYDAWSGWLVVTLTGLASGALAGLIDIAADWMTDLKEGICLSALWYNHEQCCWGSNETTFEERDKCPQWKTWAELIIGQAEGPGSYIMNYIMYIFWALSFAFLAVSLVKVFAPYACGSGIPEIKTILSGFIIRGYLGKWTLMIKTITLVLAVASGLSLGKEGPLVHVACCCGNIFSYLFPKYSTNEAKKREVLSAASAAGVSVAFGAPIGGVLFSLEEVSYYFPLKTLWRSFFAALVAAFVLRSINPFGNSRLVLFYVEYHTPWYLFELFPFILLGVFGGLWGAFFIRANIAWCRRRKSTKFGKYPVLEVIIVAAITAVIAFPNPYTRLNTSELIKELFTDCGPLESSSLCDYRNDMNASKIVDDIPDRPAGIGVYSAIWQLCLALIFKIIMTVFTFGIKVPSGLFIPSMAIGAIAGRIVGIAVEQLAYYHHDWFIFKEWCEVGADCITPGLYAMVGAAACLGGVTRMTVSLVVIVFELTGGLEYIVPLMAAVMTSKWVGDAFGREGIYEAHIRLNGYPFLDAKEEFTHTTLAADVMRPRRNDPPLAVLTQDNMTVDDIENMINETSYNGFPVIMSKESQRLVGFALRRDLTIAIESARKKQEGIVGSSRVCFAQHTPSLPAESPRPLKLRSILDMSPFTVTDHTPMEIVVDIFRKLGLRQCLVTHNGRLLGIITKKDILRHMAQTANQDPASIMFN
UniProt P09497, sequence (P09497 whole entry, looked up): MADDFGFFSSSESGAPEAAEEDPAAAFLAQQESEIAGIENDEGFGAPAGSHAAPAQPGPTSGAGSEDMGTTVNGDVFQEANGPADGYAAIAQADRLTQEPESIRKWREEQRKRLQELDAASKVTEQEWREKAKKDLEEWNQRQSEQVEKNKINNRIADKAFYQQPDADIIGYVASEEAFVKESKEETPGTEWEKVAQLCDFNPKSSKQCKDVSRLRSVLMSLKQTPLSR
UniProt Q9Y2V0, sequence (Q9Y2V0 whole entry, looked up): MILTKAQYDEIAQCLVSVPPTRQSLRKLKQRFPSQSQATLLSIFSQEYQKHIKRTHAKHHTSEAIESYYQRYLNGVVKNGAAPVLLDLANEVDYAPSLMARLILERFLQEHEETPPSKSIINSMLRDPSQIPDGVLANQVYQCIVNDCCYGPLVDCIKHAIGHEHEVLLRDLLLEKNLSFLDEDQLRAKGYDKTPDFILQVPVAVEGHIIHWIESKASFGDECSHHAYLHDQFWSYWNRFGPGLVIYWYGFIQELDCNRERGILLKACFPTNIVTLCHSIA
UniProt P30305, sequence (P30305 whole entry, looked up): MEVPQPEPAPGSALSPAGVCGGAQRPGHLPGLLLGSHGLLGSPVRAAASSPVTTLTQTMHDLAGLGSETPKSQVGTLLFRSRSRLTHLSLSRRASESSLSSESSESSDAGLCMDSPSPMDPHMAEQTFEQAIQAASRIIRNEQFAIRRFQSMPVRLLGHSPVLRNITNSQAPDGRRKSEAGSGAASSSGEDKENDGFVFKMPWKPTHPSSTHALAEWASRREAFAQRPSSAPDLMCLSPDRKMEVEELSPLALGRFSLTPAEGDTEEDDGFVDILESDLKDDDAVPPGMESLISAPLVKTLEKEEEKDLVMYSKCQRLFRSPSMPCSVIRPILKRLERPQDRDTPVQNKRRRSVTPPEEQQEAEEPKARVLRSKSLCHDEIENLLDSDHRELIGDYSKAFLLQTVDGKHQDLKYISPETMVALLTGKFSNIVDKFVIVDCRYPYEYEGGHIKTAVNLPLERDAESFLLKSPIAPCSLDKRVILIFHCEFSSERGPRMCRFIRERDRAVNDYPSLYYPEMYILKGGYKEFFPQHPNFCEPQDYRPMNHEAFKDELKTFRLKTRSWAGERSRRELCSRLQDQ
UniProt Q00535, sequence (Q00535 whole entry, looked up): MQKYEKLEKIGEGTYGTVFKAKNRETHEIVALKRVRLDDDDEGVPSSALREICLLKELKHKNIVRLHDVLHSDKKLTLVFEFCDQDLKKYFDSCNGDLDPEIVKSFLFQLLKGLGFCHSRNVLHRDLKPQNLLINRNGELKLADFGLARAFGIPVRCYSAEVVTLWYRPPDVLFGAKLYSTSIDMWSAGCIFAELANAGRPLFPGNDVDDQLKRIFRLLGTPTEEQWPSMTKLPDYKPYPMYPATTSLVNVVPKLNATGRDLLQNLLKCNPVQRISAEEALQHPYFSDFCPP
UniProt Q5BKX5, sequence (Q5BKX5 whole entry, looked up): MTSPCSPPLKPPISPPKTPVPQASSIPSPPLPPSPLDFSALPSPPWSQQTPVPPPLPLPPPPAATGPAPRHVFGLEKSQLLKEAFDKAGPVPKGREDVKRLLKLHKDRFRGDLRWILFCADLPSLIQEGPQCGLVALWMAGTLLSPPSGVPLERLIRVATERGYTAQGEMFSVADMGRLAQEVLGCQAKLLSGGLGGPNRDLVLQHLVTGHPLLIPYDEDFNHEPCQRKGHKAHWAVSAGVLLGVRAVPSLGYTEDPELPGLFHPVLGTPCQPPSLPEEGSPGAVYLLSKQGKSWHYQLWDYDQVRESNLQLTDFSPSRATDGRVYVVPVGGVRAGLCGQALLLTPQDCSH
UniProt P46527, sequence (P46527 whole entry, looked up): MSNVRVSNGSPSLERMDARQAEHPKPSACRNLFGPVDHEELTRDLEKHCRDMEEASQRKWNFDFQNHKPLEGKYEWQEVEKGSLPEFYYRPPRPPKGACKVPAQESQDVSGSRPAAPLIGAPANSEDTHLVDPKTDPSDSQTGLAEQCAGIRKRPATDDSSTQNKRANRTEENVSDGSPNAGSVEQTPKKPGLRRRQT

| Target | log2 fold change |
| --- | --- |
| CLUH, A0A494C0R8 | -0.125 |
| CHAF1A (UniProt Q13111) | 0.056 |
| CLINT1 isoform 3 (UniProt Q14677) | 0.139 |
| CCNC (UniProt P24863) | -0.027 |
| CLPP (UniProt Q16740) | -0.012 |
| CDK19 (UniProt Q9BWU1) | -0.133 |
| CDK5 (UniProt Q00535) | 0.032 |
| CLTB (UniProt P09497) | 0.061 |
| COG2 (UniProt Q14746) | 0.099 |
| C15orf41 (UniProt Q9Y2V0) | 0.004 |
| CNOT4 isoform 9 (UniProt O95628) | 0.128 |
| C19orf54 (UniProt Q5BKX5) | 0.019 |
| CLASP2 (UniProt O75122) | -0.067 |
| CCND3 (UniProt P30281) | -0.076 |
| CDCA2 (UniProt Q69YH5) | 0.081 |
| CDK2AP2 (UniProt O75956) | 0 |
| CDKN1B (UniProt P46527) | -0.024 |
| CORO2A (UniProt Q92828) | 0.019 |
| CLUH (UniProt O75153) | 0.028 |
| CENPE (UniProt Q02224) | 0.119 |
| CCNDBP1 (UniProt O95273) | 0.168 |
| CLSPN (UniProt Q9HAW4) | -0.033 |
| CLPTM1L (UniProt Q96KA5) | -0.05 |
| CLN8 (UniProt Q9UBY8) | 0.643 |
| CDC25B isoform 4 (UniProt P30305) | 0.079 |
| CDK4 (UniProt P11802) | 0.054 |
| CLCN3 (UniProt P51790) | -0.076 |
| CEBPZOS (UniProt A8MTT3) | -0.076 |
| COX17 (UniProt Q14061) | 0.41 |

Each target was assayed with CC(C)(O)CC(=O)NCCn1ccc2ncnc(Nc3ccc(Oc4cccc(C(F)(F)F)c4)c(Cl)c3)c21 in the same assay as above.
How it was run: as §1

| Target | log2 fold change |
| --- | --- |
| CLUH, A0A494C0R8 | -0.231 |
| CHAF1A (UniProt Q13111) | 0.067 |
| CLINT1 isoform 3 (UniProt Q14677) | 0.102 |
| CCNC (UniProt P24863) | 0.053 |
| CLPP (UniProt Q16740) | 0.017 |
| COX7B (UniProt P24311) | -0.011 |
| CLN5 (UniProt O75503) | 0.001 |
| CDK19 (UniProt Q9BWU1) | -0.02 |
| CDK5 (UniProt Q00535) | -0.07 |
| CLTB (UniProt P09497) | -0.021 |
| COG2 (UniProt Q14746) | -0.317 |
| C15orf41 (UniProt Q9Y2V0) | -0.103 |
| C19orf54 (UniProt Q5BKX5) | -0.003 |
| CCND3 (UniProt P30281) | 0 |
| CDCA2 (UniProt Q69YH5) | -0.138 |
| CDK2AP2 (UniProt O75956) | -0.077 |
| CD84 (UniProt Q9UIB8) | 0.068 |
| CDKN1B (UniProt P46527) | 0.012 |
| CLUH (UniProt O75153) | -0.048 |
| CNN3 (UniProt Q15417) | -0.138 |
| CDK17 isoform 2 (UniProt Q00537) | -0.069 |
| CLSPN (UniProt Q9HAW4) | 0.038 |
| CLPTM1L (UniProt Q96KA5) | -0.069 |
| CMTM3 (UniProt Q96MX0) | -0.108 |
| CDC25B isoform 4 (UniProt P30305) | -0.049 |
| CDK4 (UniProt P11802) | -0.098 |
| CLCN3 (UniProt P51790) | 0.015 |
| COX17 (UniProt Q14061) | -0.158 |

Each target was assayed with CC(C)C1=C2N=C(C=C(N2N=C1)NCC3=CC=CC=C3)NCCCCCCN in the same assay as above.
How it was run: as §1

| Target | log2 fold change |
| --- | --- |
| CLUH, A0A494C0R8 | -0.257 |
| CHAF1A (UniProt Q13111) | -0.066 |
| CLINT1 isoform 3 (UniProt Q14677) | 0.103 |
| CCNC (UniProt P24863) | 0.041 |
| CLPP (UniProt Q16740) | 0.097 |
| COX7B (UniProt P24311) | 0.112 |
| CLN5 (UniProt O75503) | -0.62 |
| CDK19 (UniProt Q9BWU1) | 0.222 |
| CAV2 (UniProt P51636) | -0.073 |
| CDK5 (UniProt Q00535) | -0.021 |
| CLTB (UniProt P09497) | 0.024 |
| COG2 (UniProt Q14746) | -0.009 |
| C15orf41 (UniProt Q9Y2V0) | -0.17 |
| CNOT4 isoform 9 (UniProt O95628) | -0.068 |
| C19orf54 (UniProt Q5BKX5) | -0.022 |
| CLASP2 (UniProt O75122) | 0.086 |
| CCND3 (UniProt P30281) | -0.303 |
| CDCA2 (UniProt Q69YH5) | -0.009 |

| Target | log2 fold change |
| --- | --- |
| CDK2AP2 (UniProt O75956) | 0.258 |
| CD84 (UniProt Q9UIB8) | 0.024 |
| CDKN1B (UniProt P46527) | 0.215 |
| CORO2A (UniProt Q92828) | -0.088 |
| CLUH (UniProt O75153) | -0.179 |
| CNN3 (UniProt Q15417) | -0.17 |
| CDK17 isoform 2 (UniProt Q00537) | 0.078 |
| CENPE (UniProt Q02224) | 0.211 |
| CCNDBP1 (UniProt O95273) | -0.077 |
| CLSPN (UniProt Q9HAW4) | -0.062 |
| CLPTM1L (UniProt Q96KA5) | -0.281 (active) |
| CMTM3 (UniProt Q96MX0) | 0.068 |
| CLN8 (UniProt Q9UBY8) | 0.017 |
| CDC25B isoform 4 (UniProt P30305) | 0.021 |
| CDK4 (UniProt P11802) | -0.333 |
| CLCN3 (UniProt P51790) | -0.05 |
| CEBPZOS (UniProt A8MTT3) | 0.018 |
| COX17 (UniProt Q14061) | 0.019 |
